Data taken from PubChem BioAssay AID1619 (SRMLSC, 2009).
Screen size: about 220,000 compounds; about 830 (0.38%) were called active.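 Rule for the calls: active = compound inhibiting the enzyme by more than half at any dose during confirmatory dose-response retesting; inconclusive = strong single-dose inhibitors picked by rank but not retested; inactive = the rest.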 Not all results are given here. Potency and affinity values are given separately.

Each compound was assayed against Leucine aminopeptidase (Plasmodium falciparum (isolate 3D7)) (UniProt Q8IL11) (assay: P. falciparum M17LAP inhibitors, primary screen, biochemical, fluorogenic H-Leu-NHMec substrate, 1536-well (AID 1619;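 note: plate controls were full reaction with DMSO carrier for no effect and no enzyme background for full effect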)). Conditions: recombinant M17LAP, H-Leu-NHMec fluorogenic kinetic assay; at 30 µM; stronger effect = higher value.
Sequence of Leucine aminopeptidase (Plasmodium falciparum (isolate 3D7)) (Q8IL11 whole entry, looked up): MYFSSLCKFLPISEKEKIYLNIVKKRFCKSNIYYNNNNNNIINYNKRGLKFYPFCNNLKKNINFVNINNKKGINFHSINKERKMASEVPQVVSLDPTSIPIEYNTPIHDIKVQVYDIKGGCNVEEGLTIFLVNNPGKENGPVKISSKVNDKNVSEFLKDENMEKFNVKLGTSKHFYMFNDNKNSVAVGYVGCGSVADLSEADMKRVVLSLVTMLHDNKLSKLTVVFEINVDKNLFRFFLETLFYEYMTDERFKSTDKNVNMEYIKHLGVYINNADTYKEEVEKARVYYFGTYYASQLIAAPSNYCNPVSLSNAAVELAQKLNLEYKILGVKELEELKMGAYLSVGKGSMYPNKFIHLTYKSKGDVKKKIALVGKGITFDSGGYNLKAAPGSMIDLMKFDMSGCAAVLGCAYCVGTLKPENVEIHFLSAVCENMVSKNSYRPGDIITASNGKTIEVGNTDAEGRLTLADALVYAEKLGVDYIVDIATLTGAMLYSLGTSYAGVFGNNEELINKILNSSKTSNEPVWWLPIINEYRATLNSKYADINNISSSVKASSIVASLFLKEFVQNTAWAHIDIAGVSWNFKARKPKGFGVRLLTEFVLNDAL

inhibition, inactive:
COc1cc(CNC2CCCC2)cc(Cl)c1OCc1ccccc1F -3.97%, CC(NC(=O)c1ccc(Br)cc1)c1ccccc1 (stereo not drawn) 12.4%, Cc1nc(-c2cccc(Cl)c2)n[nH]1 -5.31%, CCn1c(-c2cccc(Cl)c2)n[nH]c1=S 6.53%, COC(=O)CN1C(=O)C(O)(CC(=O)c2ccc(Cl)cc2)c2ccccc21 (stereo not drawn) 12.1%, C/C(=N/NC(=O)CSCc1ccc(Cl)cc1)c1cccc(NC(=O)c2ccccc2)c1 -0.71%, CN(C)C(=S)Nc1cccc(-c2n[nH]c(=S)o2)c1 4%, O=C(CN1C(=O)c2cccc3cccc1c23)Nc1ccc2c(c1)OCO2 31.3%, O=C(CN1C(=O)CSc2ccccc21)Nc1ccc2c(c1)OCCO2 12.7%, CC1CC(=O)N(CC(=O)NCc2ccc3c(c2)OCO3)c2ccccc2S1 (stereo not drawn) 24%, CC1CC(=O)N(CC(=O)Nc2ccc3c(c2)OCCO3)c2ccccc2S1 (stereo not drawn) 51.7%, O=C(CN1C(=O)CCSc2ccccc21)Nc1ccc2c(c1)OCO2 48.6%, O=C(CCN1C(=O)c2ccccc2C1=O)Nc1ccc2c(c1)OCCO2 10.7%, O=C(CCCNS(=O)(=O)c1cccs1)N1CCc2ccccc2C1 -15.3%, COc1ccccc1C(=O)N(NC(=O)Oc1ccccc1)C(C)(C)C -4.52%, COc1cc(/C=N/NC(=O)c2nonc2N)cc(OC)c1OC 12.6%, S=C(Nc1ccccc1)N(CCN1CCOCC1)Cc1cccc(Cl)c1 3.82%, CCOC(=O)c1[nH]c2ccc(Br)cc2c1NC(=O)CCN1CCCC(C)C1 (stereo not drawn) 19.3%, CCC(C)(C)NC(=O)CN(C(=O)c1snc(C(N)=O)c1N)c1ccc(OC)c(OC)c1 -0.26%, COC(=O)c1ccc(Cl)c(NC(=O)CN2CCN(C)CC2)c1 -7.62%, CC(C)n1cnnc1SCC(=O)Nc1ccc(Br)cc1F -3.86%, Cn1cnnc1SCC(=O)Nc1ccc(Br)cc1F 4.31%, O=C(CSc1ccccn1)Nc1cccc2ccccc12 6.7%, CCCn1c(SCC(=O)Nc2ccccc2CC)nnc1C(C)C -2.04%, COC(=O)c1ccc(Cl)c(NC(C)=O)c1 4.44%, O=C(CSCC(=O)Nc1cccc2ccccc12)Nc1cccc2ccccc12 -9.94%, CCc1ccccc1NC(=O)CSc1n[nH]c(C)c1[N+](=O)[O-] -11.3%, C/C(=C\C(=O)c1ccccc1)Nc1ccc2c(c1)OCO2 -1.02%, CCOC(=O)c1cnc(SC)nc1Oc1cccc(NS(=O)(=O)c2ccccc2)c1 12.5%, COc1ccc(-c2nc(C)c(C(C)=O)n2O)cc1[N+](=O)[O-] 39.5%, O=C(COn1nnc2ccc(C(F)(F)F)cc21)Nc1c(Cl)cccc1Cl -14.4%, FC(F)(F)c1ccnc(NCc2ccco2)n1 5.81%, O=C(CN1C(=O)S/C(=C\C=C\c2ccccc2)C1=O)Nc1ccc(C(=O)O)cc1 15.3%, O=C(CN1C(=O)S/C(=C\C=C\c2ccccc2)C1=O)Nc1ccc(O)cc1 9.74%, Cc1ccc(C)c2nc(SCC(=O)N3CCCc4ccccc43)c(C#N)cc12 -4.2%, CC(=O)NCC(=O)N1CCCC(C(=O)c2ccc(-c3ccccc3)c(F)c2)C1 (stereo not drawn) -3.83%, Cc1cc(Nc2ccc([N+](=O)[O-])cc2)nc2ccccc12 13.7%, CC(C)OC(=O)C1CC=CCC1C(=O)Nc1ccc(Cl)cc1 (stereo not drawn) 2.15%, CCOc1ccc(NS(=O)(=O)c2ccc(NC(=O)[C@@H]3CCCC[C@@H]3C(=O)O)cc2)cc1 42.4%, CCOc1ccc(NC(=O)C2C3CC/C=C\CCC32)cc1 (stereo not drawn) 4.68%, CC1=C(C)CC(C(=O)Nc2ccc(C(N)=O)cc2)C(C(=O)O)C1 (stereo not drawn) 20.2%, CCOc1ccc(NC(=O)C2CC(=O)OC2c2ccccc2)cc1 (stereo not drawn) -1.92%, CC(C)(C)c1ccc(Oc2ccc(NC(=O)C3CC=CCC3C(=O)O)cc2)cc1 (stereo not drawn) 3.52%, CC(=O)c1ccn(S(=O)(=O)c2ccc(Cl)cc2)c1 9.38%, CC(=O)Nc1ccc(NC(=O)C2CCCN(c3nnc(-n4cccc4)s3)C2)cc1 (stereo not drawn) 4.4%, CCNC(=O)NCc1c(C)c(C)n(Cc2ccccc2)c1-n1cccc1 4.1%, CCOc1ccc2[nH]cc(C(=O)NCCCN3CCOCC3)c(=O)c2c1 4.64%, CCCCN1CNC(=S)N(CCc2ccc(OCC)c(OCC)c2)C1 4.53%, C=CCn1c(SCC(=O)Nc2cc(C)on2)nnc1C1COc2ccccc2O1 (stereo not drawn) 9.81%, C=CCn1c(SCC(=O)NCc2ccc3c(c2)OCO3)nnc1C1CCCCC1 20.8%, Cc1nnc(SCC(=O)NCc2ccc3c(c2)OCO3)n1C -1.94%, Cn1c(SCC(=O)c2ccc3c(c2)OCO3)nnc1C1COc2ccccc2O1 (stereo not drawn) 10.4%, O=c1[nH][nH]cc1C=Nc1ccccc1Cl 2.22%, Clc1ccc(OCc2nc(-c3ccncc3)no2)cc1 0.59%, COc1ccc(-c2[nH]n(-c3ccc([N+](=O)[O-])cc3)c(=O)c2C=NCc2ccncc2)cc1 -8.57%, CC(C)COC(=O)Nc1ccc(C(=O)O)cc1 13.3%, Cc1cc(C(F)F)n2nc(C(=O)Nc3ccccc3F)nc2n1 1.81%, O=C(O)CCCN1C(=O)/C(=C/c2cn(-c3ccccc3)nc2-c2cccs2)SC1=S 7.34%, O=C(O)CCCCCN1C(=O)/C(=C\c2cn(-c3ccccc3)nc2-c2cccs2)SC1=S -1.95%, Cn1c(=O)c(-c2cc(Br)ccc2N)nc2ccccc21 9.54%, NC(=O)c1c(NC(=O)C2CCCO2)sc2c1CCCC2 (stereo not drawn) 25.2%, CCOC(=O)c1c(NC(=O)c2ccoc2C)sc2c1CCC2 16.6%, COC(=O)c1c(NC(=O)c2ccoc2C)sc2c1CCC2 -15.6%, NC(=O)c1c(NC(=O)C2CCCO2)sc2c1CCC2 (stereo not drawn) 40%, O=c1cc(-c2ccc([N+](=O)[O-])cc2)c2cc3c(cc2[nH]1)OCCO3 0.51%, CCc1cccc(C)c1NC(=S)N(CCN(C)C)C(C)c1cccnc1 (stereo not drawn) 3.46%, CSc1nnc(-c2sc3cc(C(F)(F)F)cnc3c2-c2cccnc2)n1C 2.54%, COc1cc(OC)c2ccc(=O)oc2c1C(CC(=O)N1CCOCC1)c1ccc2c(c1)OCO2 (stereo not drawn) 11.3%, CCCc1cc(=O)[nH]c(SCCOc2ccc(Cl)cc2)n1 3.09%, CCN=C(NCC)SC1CC(=O)N(c2ccccc2)C1=O (stereo not drawn) 0.73%, Cn1cnc(S(=O)(=O)Nc2ccc(C(F)(F)F)cc2)c1 8.69%, COc1ccc(S(=O)(=O)Nc2ccc(C(F)(F)F)cc2)cc1OC 8.66%, Cc1cc(NC(=O)CN2CCCCC2C)no1 (stereo not drawn) 15.1%, CC1=NNC(=O)C1CC(=O)N/N=C/C(Br)=C/c1ccccc1 (stereo not drawn) 15.5%, CC1C(=O)NN=C1C(=O)N/N=C\C(Br)=C\c1ccccc1 (stereo not drawn) 45.9%, CC(/C=N/NC(=O)CSc1nc(C)cc(C)n1)=C\c1ccccc1 11.7%, COc1ccccc1/C=C/C=N/NC(=O)CC1C(=O)NN=C1C (stereo not drawn) 13.6%, Cc1ccc(NC(=O)CCC(=O)N/N=C/C=C/c2ccccc2)cc1 16.5%, COc1ccccc1/C=C\C=N\NC(=O)CCn1nnc2ccccc21 4.22%, CC(=C/c1ccccc1)/C=N/NC(=O)CSc1nc(C)cc(C)n1 22.8%, CC1=NNC(=O)C1CC(=O)N/N=C/C=C/c1ccccc1 (stereo not drawn) 19.3%, Cc1ccc(C(=O)Nc2cc(=O)n(C)c(=O)n2C)cc1C 1.37%, CCNC(=O)C/C(C)=N/NC(=O)C1CCCCC1 12.5%, CCn1ccnc1CN(C)Cc1nc(-c2ccc(C(=O)OC)cc2)no1 2.83%, O=C(CNS(=O)(=O)c1ccc(C(=O)N2CCOCC2)cc1)N1CCOCC1 -0.01%, COc1ccccc1NC(=S)N1CCC(c2nc3ccccc3o2)CC1 2.4%, CCOC(=O)CCn1c(=S)n(CCC(=O)OCC)c2ccccc21 9.93%, COc1ccc(N2CCN(CC(O)COc3ccc([N+](=O)[O-])cc3)CC2)cc1 (stereo not drawn) 4.37%, O=C(Cc1ccccc1)c1c[nH]c(C(=O)O)c1 -7.97%, NC(=O)c1cccc(CC(=O)c2ccccc2)c1 -5.22%, O=c1[nH]nc(N/N=C/c2ccccc2OC(F)F)c(=O)[nH]1 3.73%, Cc1cccc(C)c1NC(=O)CCCSc1nc2ccccc2s1 2.06%, O=C(O)CCC(=O)Nc1nc2ccccc2s1 16.1%, CC(=O)Nc1scc(C)c1-c1nc2ccccc2s1 -9.4%, Cc1csc(NC(=O)CSCC(=O)O)c1-c1nc2ccccc2s1 1.7%, O=C(NNC(=S)Nc1ccc(Br)cc1Cl)c1ccncc1 21.5%, CCOC(=O)c1ccc(NC(=O)C2CCCN(S(=O)(=O)c3cnc[nH]3)C2)cc1 (stereo not drawn) -0.78%, COc1ccc(CN2CCN(C(C)C)C(CCO)C2)cc1Cn1cncn1 (stereo not drawn) 1.4%
